Test results reported in PubChem BioAssay (NCI).
About 83,000 compounds went through this panel and 20% of them were active in at least one assay; those are over-represented in the sample as a whole.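 Single-dose data. Exposure time 48 hours. Values below 10 considered active.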 Activity calls are given as the source filed them.

These compounds were tested on SNB-75 CNS (assay: NCI-60 one-dose screen, 48 h (100 = growth as untreated, 0 = no growth, -100 = all killed)). Details: 10 µM unless noted.

Row | Structure (SMILES) | growth
1 | c1ccc2cc(Cn3cc(CSc4nc5ccccc5s4)nn3)ccc2c1 | 101% (inactive)
2 | COCC(=O)Oc1cc(-c2ccc(C)cc2C)c(OC(=O)COC)c(-c2ccc(C)cc2C)c1 | 80.4% (inactive)
3 | Cc1nc2ccccc2c(/C=C/c2ccc(F)cc2)c1C(=O)/C=C/c1ccccc1 | 12.1% (inactive)
4 | O=C1C=C(SCCO)C(=O)c2ccccc21 | -83.9% (active)

These compounds were tested on SNB-19 CNS in the same assay as above. Details: 10 µM unless noted.

Row | Structure (SMILES) | growth
5 | COc1ccc(/C=C/C(c2cc(OC)c(OC)c(OC)c2)n2cncn2)cc1O (stereo unspecified) | 34.2% (inactive)
6 | COc1ccc(-c2cn(Cc3cc4ccccc4s3)nn2)cc1OCCN1CCCCC1 | 86.3% (inactive)
7 | COc1ccc(-c2nc3c(c(-c4ccc(Cl)cc4)nn3-c3ccccc3)c(-c3ccccc3)c2C#N)cc1 | 103% (inactive)
8 | COc1ccc2c(c1)CC[C@@H]1[C@@H]2CC[C@]2(C)C3C(=CC(COC(C)=O)C4C(=O)N(c5ccc(Cl)cc5)C(=O)C43)C[C@@H]12 (stereo partly specified) | 110% (inactive)
9 | COc1cc(/C=C/C(=O)N2CCN(C(=O)c3cc(OC)c(OC)c(OC)c3)CC2)ccc1OCCCOc1cc2c(cc1OC)C(=O)N1CCC[C@H]1C=N2 | 13.8% (inactive)
10 | CSc1nc2ccc(C)cc2cc1/C=C1/C=C(c2ccccc2)NC1=O | 67.3% (inactive)
11 | Cc1ccc2c(c1)sc1nc(-c3c[nH]c4ccccc34)c(Nc3ccccc3)n12 | 94.9% (inactive)
12 | N=C(N)c1ccc(-c2ccc(-c3ccccc3)o2)o1 | 38.3% (inactive)
13 | CN1C(=O)N2CN3CCCN(C3)CN3C(=S)NC1C23 (stereo unspecified) | 99.3% (inactive)
14 | Clc1ccc(-c2cc(-c3ccccc3)nc(N3CCN(CCCNc4ccnc5cc(Cl)ccc45)CC3)n2)cc1 | 49% (inactive)
15 | COc1cc(/C=C/c2cc(/C=C/c3ccc(O)c(OC)c3)n(C(=O)Nc3ccc(Cl)cc3)n2)ccc1O | 9.25% (active)
16 | N#Cc1c(-c2ccccc2)nc2c(c(-c3ccc(Cl)cc3)nn2-c2ccccc2)c1-c1ccc([N+](=O)[O-])cc1 | 90.9% (inactive)
17 | COc1ccc(Oc2ccc(/C=C/C(=O)c3cc4ccccc4oc3=O)cc2)cc1 | 91.7% (inactive)
18 | O=[N+]([O-])c1c(O)c(Cl)cc(Cl)c1Cl | 101% (inactive)
19 | O=S(O)c1cc(Cl)cc(Cl)c1OCc1ccccc1 | 102% (inactive)
20 | Cc1oc(-c2ccc(Cl)cc2)nc1C1=NN(C(=O)c2ccncc2)C(c2ccccc2)C1 (stereo unspecified) | 80.3% (inactive)

Row | Structure (SMILES) | growth
21 | CS(=O)(=O)c1ccc(-c2nc3ccccc3n2CC(=O)N/N=C/c2ccccc2)cc1 | 107% (inactive)
22 | CCCn1c(=S)sc2c(NNC(C)=O)nc(C)nc21 | 92.4% (inactive)
23 | N#CSc1c[nH]c2ccc(/C=C/C(=O)/C=C(O)/C=C/c3ccc4[nH]cc(SC#N)c4c3)cc12 | 46.2% (inactive)
24 | Fc1cccc(-c2nc(-c3c[nH]c4ncccc34)cs2)c1 | 70.8% [100 µM] (inactive)
25 | COc1ccc(Oc2ccc(/C=C/C(=O)c3ccc(OC)c(OC)c3)cc2)cc1 | 85.8% (inactive)
26 | CCCCn1c(NC(C)=O)c(S(=O)(=O)c2ccccc2)c2nc3ccccc3nc21 | 98.7% (inactive)
27 | COc1cc(O)c2c(=O)c3c(CC=C(C)C)cc(OC)c(O)c3oc2c1 | 27.2% (inactive)
28 | CC12OC(CC(O)C1O)n1c3ccccc3c3c4c(c5c6ccccc6n2c5c31)C(=O)N(CCN1CCCC1)C4=O (stereo unspecified) | 13.4% (inactive)
29 | C=C1CC[C@@H]2C(C)(C)[C@H](O)CC[C@@]2(C)[C@@H]1COc1ccc2ccc(=O)oc2c1 | 86.2% (inactive)
30 | COc1c2c(cc3c1C(=O)N[C@@H]1[C@@H](O)[C@@H](O)[C@H](O)C[C@@H]31)OCCO2 | 102% (inactive)
31 | C=C1C(=O)O[C@H]2[C@H]1CC/C(COC(=O)NCc1ccc(Cn3c(=O)sn(-c4ccccc4)c3=O)cc1)=C\CC[C@@]1(C)O[C@@H]21 | 92.4% (inactive)
32 | Cc1nc2sc(C(=O)Nc3ccccn3)c(N)c2cc1C(C)O (stereo unspecified) | 64.7% (inactive)
33 | c1cc(OCCN2CCCC2)ccc1CNc1ccc2nc(CCC3CCCCC3)[nH]c2c1 | 68.7% (inactive)
34 | Cc1nc([P+](c2ccccc2)(c2ccccc2)c2ccccc2)c(N2CCCCC2)o1 | 18.7% (inactive)
35 | COc1cc(/C=N/NC(=O)c2ccc(-n3cc(-c4ccccc4)nn3)cc2)cc(OC)c1OC | 58.9% (inactive)
36 | C=CN(C(=O)N1CCN(c2cc3c(cc2F)c(=O)c(C(=O)O)cn3C2CC2)CC1)c1nc(-c2ccc(Cl)cc2)cs1 | 59.5% (inactive)
